Fewer than 10 of roughly 1,200 compounds were called active. These entries were drawn from the full list. Unmarked numbers belong to inactive results. Calls follow the shape of the dose curve; as a rule, active = well fitted curve in the direction sought with a large enough effect; inconclusive = small, poorly fitted or top-dose-only effect, or another doubt; inactive = no such curve, though single readings can be large or run the other way.
Test: Confirmatory qHTS assay for inhibitors of Activation Induced Cytidine Deaminase (AID): UDG signals; also: 0% is about no effect
Details: UDG coupled enzyme activity counter-screen; series mostly up to 115 µM; activity change, negative = inhibition: at the top concentration
Description: Assay Provider (PI) Patricia Gearhart Ph.D.
National Institute on Aging
National Institute of Health (NIH), Bethesda, MD
Assay Provider (PI) Rahul Kohli Ph.D.
Perelman School of Medicine
University of Pennsylvania, Philadelphia, PA
Activation-Induced Deaminase (AID) is a cytosine deaminase which converts cytosine into uracil within stretches of ssDNA. The presence of uracil in DNA initiates a cascade of mutagenic DNA repair to introduce point mutations and DNA double strand breaks. Specific targeting of AID to the immunoglobulin heavy chain loci (Igh) promotes mutagenesis in the antibody variable region for somatic hypermutation (SHM) or switch regions leading to class switch recombination (CSR). However, AID also plays a role in accumulating unnecessary mutations across the genome. Mis-targeting of AID results in the initiation of tumor development and leads to greater drug resistance among cancer cells when continually expressed. To identify an AID inhibitor, a small molecule library will be screened in collaboration with NCATS core facility at NIH. To confirm biological function, inhibitors will be examined in an in vitro murine B-cell activation assay and subsequent secondary validation screens. Top molecules will be further screened to identify inhibitory efficacy against a wild type primary splenocytes assay. Using these approaches, we hope to identify a small molecule with great efficacy and low toxicity for use as a molecular probe to further characterize AID's intricacies, or even as a therapeutic.
A FRET based analysis of cytosine deamination, was developed to identify potential inhibitors of AID catalytic activity. This screen has two signal output, Read 1 evaluates the AID inhibition response. The second readout (Read 2) evaluates UDG response and is uses as a counterscreen to exclude false positive inhibitors. Inhibition in AID and inactivity in the UDG signal is the desired outcome for this assay.
SEQUENCE No. (e.g., 1, 2, 3, etc.); […] (e.g., Cells, Incubation, Reagent, etc.); VALUE; DESCRIPTION
1a; Reagent; 3 uL; [4/3x] 1 uM AID/2.67 U/mL UDG
1b; Reagent; 3 uL; 2 U/mL UDG
1c; Reagent; 3 uL; 1 uM AID
2a; Compound; 46 nL; Follow-up plates (0.64 uM - 10 mM)
2b; Control; 46 nL; ATA ([…] - 10 mM)
3; Time; 10 min; incubation at room temperature
5; Time; 4 hr; incubation at room temperature
6; Reagent; 4 uL; [2x] 250 mM NaOH
7; Time; 15 sec; centrifuge at 1000 rpm
8; Time; 30 min; incubation at room temperature
9a; Detection; fluorescence (Read 1: AID); EnVision (PerkinElmer) plate reader, 540 excitation and 590 emission filters
9b; Detection; fluorescence (Read 2: UDG); EnVision (PerkinElmer) plate reader, 560 excitation and 665 emission filters
NOTES (numbers refer to sequence above)
1a; Reagents were dispensed in a medium-binding black solid-bottom Greiner plates (789176F) using a BioRptr liquid dispenser. Dispense 3 uL of [4/3x] 1 uM AID (provided by Kohli lab) and [4/3x] 2 U/mL UDG (NEB M0280L) into columns 1, 2, 5 to 48.
1b; Dispense 3 uL of [4/3x] 2 U/mL UDG into column 3.
1c; Dispense 3 uL of [4/3x] 1 uM AID into column 4.
2a; Compound (7-points [uM]: 0.64; 3.2; 16; 80; 400; 2,000; 10,000; […]) double pin-transferred (Dip Factor = 2) using the Kalypsys (Wako USA) pintool equipped with a 1536 pinhead for a final concentration range of 7.32 nM - 114 uM.
2b; 10 mM Aurintricarboxylic Acid (Sigma A1895) (ATA, 8-point, n = 2, 1:2.5 dilution in column 2) double pin-transferred (Dip Factor = 2) using the Kalypsys (Wako USA) pintool equipped with a 1536 pinhead for a [final] range of 186 nM - 114 uM.
3; Room temperature incubation.
4; Dispense 1 uL of substrate mixture from the Kohli lab [4x] […] DJC20 and [4x] 250 nM DJC23 into columns 1 to 48 .
5; Room temperature incubation.
6; Dispense 4 uL of substrate mixture [2x] 250 mM NaOH into columns 1 to 48.
7; Centrifugation step to remove bubbles.
8; Room temperature incubation
9a; Fluorescence signal (column label AID) was read using the EnVision plate reader. […]

| Compound | activity change, negative = inhibition [%] |
| --- | --- |
| CCCCn1c(-c2ccc(C)cc2)c(C)n2c3c(=O)n(C)c(=O)n(C)c3nc12 | -8.55 |
| COc1ccccc1CC(=O)Nc1ccc2nc(Nc3cccc(C(F)(F)F)c3)cc(C)c2c1 | -7.35 |
| CC1CCCCN1CCNC(=O)c1ccc(Cn2c(SCc3ccccc3)nc3cccnc32)cc1 (centres undefined) | -1.41 |
| CC(C)CCN(Cc1ccco1)C(=O)c1cc2c(s1)-c1ccccc1OC2 | -3.35 |
| CCC(C)c1ccc(OCC(=O)Nc2cccc(-c3nc4ncccc4o3)c2)cc1 (centres undefined) | -3.86 |
| CCc1ccc(NC(=O)c2cc(C(C)=O)n3ccccc23)cc1 | -4.94 |
| CCc1ccc2oc(C(=O)NCC(c3ccc(Cl)cc3)N3CCOCC3)c(C)c2c1 (centres undefined) | -10.8 |
| COc1ccc(N(C)C(=O)c2cc3c(s2)-c2ccccc2OC3)cc1 | -11.3 |
| COc1ccc(C2CC(=O)N3CN(C4CCCCC4)CSC3=C2C#N)c(OC)c1 (centres undefined) | -11.5 |
| CCn1cc2nc(SCc3cccc(C(F)(F)F)c3)n(Cc3ccc(C)cc3)c(=O)c2n1 | -5.91 |
| Cc1ccc(-n2ncc(C(=O)N3CCN(Cc4ccccc4)CC3)c2C2CCN(C(=O)OC(C)(C)C)CC2)c(C)c1 | -9.77 |
| CCn1cc(S(=O)(=O)c2ccc(Cl)cc2)c(=O)c2cc(F)c(N3CCOCC3)cc21 | 8.08 |
| Cc1ccc(-n2c(=O)c3oc4ccccc4c3n(Cc3cccc(F)c3)c2=O)cc1C | 1.83 |
| O=C(c1cccn1-c1nnc(N2CCCCC2)s1)N1CCN(c2ccc(Cl)cc2)CC1 | -13.6 |
| Cc1ccc(Cl)cc1N1CCN(C(=O)c2ccc3c(c2)N(Cc2ccccc2)CCS3)CC1 | 10.8 |
| COc1ccc(-c2coc3c2c(C)cc2oc(=O)c(CC(=O)O)c(C)c23)cc1 | -15.3 |
| CCCc1cc(=O)n2[nH]c(NC(=O)c3ccc(C(C)(C)C)cc3)nc2n1 | 14.5 |
| Cc1ccccc1C(=O)Nc1ccc(C(=O)OCc2cc(=O)n3c4c(sc3n2)CCCC4)cc1 | -1.88 |
| Cc1ccc2c(C)c(C(=O)NCC(c3ccc(Cl)cc3)N3CCOCC3)oc2c1 (centres undefined) | -1.8 |
| CCOC(=O)c1c(C)oc2nc(C)nc(N3CCN(c4ccccc4F)CC3)c12 | -3.63 |
| CCN(CC)C(=O)c1ccc2c(c1)N(Cc1c(F)cccc1Cl)C(=O)c1ccccc1S2 | 0.172 |
| COc1ccc(-c2nn3c(-c4ccccc4C)nnc3c3ccccc23)cc1 | -9.22 |
| COc1ccc(CCNC(=O)CSc2cn(CCNC(=O)c3cccc(C(F)(F)F)c3)c3ccccc23)cc1OC | -4.31 |
| CCOCCCn1c(=N)c(C(=O)NC(C)c2ccccc2)cc2c(=O)n3cccc(C)c3nc21 (centres undefined) | -12.7 |
| COc1ccc(CNc2oc(-c3ccc(COc4ccccc4C)o3)nc2C#N)cc1 | -3.1 |
| Cc1ccc(Cl)cc1N(C)C(=O)c1sc2nc3n(c(=O)c2c1C)CCCC3 | -5.4 |
| COc1cc2c(=O)c(S(=O)(=O)c3ccc(C)cc3)cn(Cc3cccc(C)c3)c2cc1OC | -3.74 |

| Compound | activity change, negative = inhibition [%] |
| --- | --- |
| O=C(Nc1cc(-c2ccccc2)sc1C(=O)O)c1cccc(F)c1 | -3.22 |
| C=Cc1ccc(CN2C(=O)N(c3ccc(C)c(C)c3)S(=O)(=O)c3ccccc32)cc1 | -4.6 |
| O=S(=O)(NCCc1nnc2ccc(SCc3ccc(Cl)cc3Cl)nn12)c1ccccc1 | -1.19 |
| COc1ccc(-c2cc3ncc(C(=O)c4cc([N+](=O)[O-])ccc4O)cn3n2)cc1 | 4.06 |
| Cc1c(C(=O)N(C)c2ccccc2)sc2nc(-c3ccc(F)cc3)cn12 | -7.95 |
| CCOc1ccc2nc(Cl)c(C3CC(c4ccc(C)cc4)=NN3C(=O)CCC(=O)O)cc2c1 (centres undefined) | 4.17 |
| COc1ccccc1-c1nn(CCC(=O)Nc2ccc(C)cc2)c2nc(C)cc(C)c12 | -6.55 |
| Cc1ccc(C)c(N2CCN(C(=O)c3cnn(C(C)(C)C)c3C3CCN(C(=O)OC(C)(C)C)CC3)CC2)c1 | -6.07 |
| COc1cc2c(cc1OC)C(COc1ccc(F)cc1)N(C(=O)c1cccc(F)c1)CC2 (centres undefined) | -11.3 |
| COc1ccc(OC)c(NC(=O)Cn2c(=O)cc(-c3ccccc3)c3c(C)nn(C)c32)c1 | 7.45 |
| Cc1nc2c(C(=O)NCc3ccccc3)c[nH]n2c(=O)c1Cc1ccccc1Cl | 4.49 |
| CCCCCSc1nnc2c(n1)OC(CC)Nc1ccc(Br)cc1-2 (centres undefined) | 6.46 |
| CCCCN(CCCC)C(=O)c1cc2c(=O)n3cccc(C)c3nc2s1 | -1.48 |
| CCOc1ccc(C(=O)/C=C/c2cn(CC(O)CN3CCCCCC3)c3ccccc23)cc1 (centres undefined) | -4.79 |
| CCCc1nc2ccccc2n2c(-c3ccccc3)c3c(=O)n(C)c(=O)n(C)c3c12 | -2.27 |
| CCCN1CCN(CCCNC(=O)c2cc3c(Cl)nc4ccccc4c3s2)CC1 | 12.3 |
| COc1ccc(CSc2nc3ccncc3n2Cc2nc(-c3ccc(OC)c(OC)c3)oc2C)cc1 | 3.79 |
| COc1ccc(Cn2cc(C(=O)c3ccc(C)c(C)c3)c(=O)c3ccccc32)cc1 | -4.47 |
| Cc1ccccc1NC(=O)c1c(NC(=O)C(F)(F)F)sc2c1CCCCC2 | 6.21 |
| O=S1(=O)c2ccccc2N(Cc2ccc(Cl)cc2)c2ccccc21 | 3.98 |
| Cc1cccc(Cn2c(SCc3ccc(C(=O)N4CCCCCC4)cc3)nc3ccncc32)c1 | 1.99 |
| COCCc1nn2c(=O)cc(COC(=O)c3ccc(C(C)(C)C)cc3)nc2s1 | 6.29 |
| CCN(c1cccc(C)c1)S(=O)(=O)c1nnc(NC(=O)c2ccccc2Cl)s1 | 0.737 |
| COc1ccccc1N1CCN(C(=O)c2cc3c(-c4ccccc4F)nn(C)c3s2)CC1 | -3.23 |
| CCOc1cccc(C(=O)N(Cc2ccc(F)cc2)Cc2ccco2)c1 | -7.98 |
| CCOc1ccc(CCNc2ncnc3onc(-c4ccc(Cl)cc4)c23)cc1OCC | -4.41 |
| Cc1cc(OCCCSc2nc(-c3ccc(C(C)(C)C)cc3)nc3cc(=O)[nH]n23)ccc1Cl | -3.24 |

— PubChem BioAssay AID1347431 (National Center for Advancing Translational Sciences (NCATS), 2020)
